LMP1 NFkB inh: EBV LMP1-driven NF-kappaB luciferase reporter inhibitors, primary screen, cell-based, luminescence, single point | 350,000 tested, 0.69% active | inhibition, % at 12.5 µM | LMP1-induced NF-kappaB luciferase reporter cells | AID 504558, 2011; in the data active means inhibition above about 41%; inconclusive means no clear call, values can overlap the other calls
TROY signal inh: inhibitors of TROY-driven NF-kB signaling, primary screen, Q293 LMP1-TROYcd cells, NF-kB luciferase, uHTS; Q293 LMP1-TROYcd NF-kB luciferase reporter, 4 h; inhibition, % at 10 µM; 360,000 tested, 0.98% active;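 active means compounds whose plate-normalised and pattern-corrected inhibition of the luciferase reporter signal at the single screening dose is 50% or more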
Shn3 3UTR inh: reduction of Shn3 3'UTR firefly luciferase signal, primary screen, Schnurri-3 inhibitor project, cell-based, Clone20 osteoblasts, set 2. 360,000 tested, 0.52% active. inhibition, % at 12.5 µM. AID 588674, 2011. Clone20 osteoblast Shn3 3'UTR firefly luciferase, 24 h;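 active means mean inhibition of at least 75% with every replicate also reaching 75%; inconclusive means mean inhibition at least 75% but some replicate below; inactive means mean inhibition below 75%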
HIF-2a block: HIF-2a reporter inhibitors, primary screen, luminescence, 786-0 RCC cells; AID 624352, 2012; 786-0 RCC cells HIF-2a reporter, luciferase luminescence, overnight; 360,000 tested, 0.72% active; inhibition, % at 18.8 µM;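 active means inhibition of the luminescence signal of 40% or more relative to plate controls, in a single-dose primary screen at 18.75 µM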
TWEAK Fn14 block: inhibitors of TWEAK-Fn14 signaling, primary screen, luciferase reporter cells, uHTS; TWEAK-stimulated Fn14 reporter cells, luciferase luminescence, 8 h; inhibition, % at 10 µM; 360,000 tested, 2% active; in the data active means inhibition above about 50%
MITF TRPM1 inh: inhibitors of MITF-dependent TRPM1 promoter reporter, primary screen, cell-based, SK-MEL-5, single point, luciferase. inhibition, % at 12.5 µM. SK-MEL-5 TRPM1 promoter luciferase, 24 h. 330,000 tested, 0.83% active;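 active means mean inhibition across replicates of 60% or more, whatever share of single replicates reaches that level; inconclusive means some that reach 60%, reason not given; inactive means mean inhibition across replicates below 60%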
Mdm2-MdmX confirm: retested Mdm2-MdmX interaction blockers, confirmation, cell-based, luminescence, single concentration, set 2. SaOS-2 split-luciferase Mdm2/MdmX complementation. shares compounds with HIF-2a block. inhibition, % at 8 µM. 740 tested, 99% active;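 active means mean inhibition of the luminescence signal across two replicates at or above 26 percent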
Target sequence (O15151 whole entry, looked up): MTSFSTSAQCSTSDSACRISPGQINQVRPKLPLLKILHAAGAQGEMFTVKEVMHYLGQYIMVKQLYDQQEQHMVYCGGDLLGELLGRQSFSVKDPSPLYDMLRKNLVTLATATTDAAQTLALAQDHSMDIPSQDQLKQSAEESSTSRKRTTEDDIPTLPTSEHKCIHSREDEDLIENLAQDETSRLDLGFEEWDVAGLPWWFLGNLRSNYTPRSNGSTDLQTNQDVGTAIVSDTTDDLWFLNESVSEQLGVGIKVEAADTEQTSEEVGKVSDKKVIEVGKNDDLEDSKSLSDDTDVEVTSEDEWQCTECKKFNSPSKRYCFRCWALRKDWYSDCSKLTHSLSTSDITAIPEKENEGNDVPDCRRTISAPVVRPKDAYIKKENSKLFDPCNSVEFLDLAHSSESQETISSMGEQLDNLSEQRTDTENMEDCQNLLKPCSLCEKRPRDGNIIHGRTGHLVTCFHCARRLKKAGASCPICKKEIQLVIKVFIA
Target sequence (Q00987 whole entry, looked up): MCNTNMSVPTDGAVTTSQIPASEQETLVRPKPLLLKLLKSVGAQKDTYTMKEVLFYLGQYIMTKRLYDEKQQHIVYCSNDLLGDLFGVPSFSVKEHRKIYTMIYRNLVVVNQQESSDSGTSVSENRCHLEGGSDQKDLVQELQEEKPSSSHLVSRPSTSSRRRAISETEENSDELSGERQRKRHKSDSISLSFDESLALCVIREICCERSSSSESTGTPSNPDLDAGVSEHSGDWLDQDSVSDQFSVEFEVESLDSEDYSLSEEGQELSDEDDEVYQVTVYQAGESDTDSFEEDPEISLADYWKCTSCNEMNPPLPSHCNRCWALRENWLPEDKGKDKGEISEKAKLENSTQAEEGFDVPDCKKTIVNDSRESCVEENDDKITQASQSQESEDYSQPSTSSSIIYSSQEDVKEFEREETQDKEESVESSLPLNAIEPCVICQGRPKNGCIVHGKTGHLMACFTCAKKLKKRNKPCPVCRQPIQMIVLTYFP
HIF-2a inh conf: HIF-2a reporter inhibitor retest, confirmation, luminescence, 786-0 RCC cells | shares compounds with HIF-2a block | HIF-2a luciferase reporter luminescence, overnight | inhibition, % at 18.8 µM | 1,800 tested, 56% active;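 active means mean inhibition across four replicates of at least 40 percent at the single tested concentration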
HIF-1a counter: HIF-1a luciferase reporter signal reduction – MiaPaCa-2 cells, single concentration, counter-screen for HIF-2a inhibitor project, confirmation | shares compounds with HIF-2a block | MiaPaCa-2 HIF-1a luciferase reporter, desferoxamine, overnight | inhibition, % at 18.8 µM | 1,800 tested, 72% active | AID 651589, 2012;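 active means mean inhibition of the reporter signal across four replicates at the single tested dose of 50% or more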
Numbers stand for hits; 0 = inactive; ? = inconclusive; - = no result shown. A selection: hits, their analogues and other compounds. The true share with any hit is near 3.4%.

SMILES	LMP1 NFkB inh	TROY signal inh	Shn3 3UTR inh	HIF-2a block	TWEAK Fn14 block	MITF TRPM1 inh	HIF-2a inh conf	HIF-1a counter	others
CC(=O)Nc1ccc(N2CCOCC2)c(S(=O)(=O)Nc2ccccc2Cl)c1	0	0	0	0	0	-	-	-
CCc1ccc(/C=C/c2c([N+](=O)[O-])c(=O)n(C)c(=O)n2C)cc1	0	0	0	46	65	0	0	0
c1ccc(N2CCN(c3nnnn3-c3ccccc3)CC2)cc1	0	0	0	0	0	0	-	-
C=C1C(=O)C=C[C@]2(C)C[C@@H]3OC(=O)[C@](C)(O)[C@H]3C[C@@H]12	0	0	0	40	55	-	0	98
Cc1cc(C(C)(C)CC(C)(C)C)ccc1OCCOCC[N+](C)(C)Cc1ccccc1	0	0	88	0	0	96	-	-	Mdm2-MdmX confirm=103
O=P1(NC2CCCCC2)OCC2(CO1)COP(=O)(NC1CCCCC1)OC2 (stereo not drawn)	0	0	0	0	0	0	-	-
CCCC(=O)NC(c1ccccc1Cl)c1ccc2cccnc2c1O (stereo not drawn)	66	0	?	0	0	-	-	-	Mdm2-MdmX confirm=91
Oc1cc(-c2ccc(N3CCCCC3)nc2)cc2cccnc12	0	0	?	0	0	0	-	-	Mdm2-MdmX confirm=99
Nc1cccc2c1C(=O)N(CCOc1ccc(F)cc1)C2=O	0	0	0	0	0	0	-	-
Cc1c(CCC(=O)N2CCC[C@H]2C(=O)O)c(=O)oc2c(C)c3oc4c(c3cc12)CCCC4	0	0	0	57	0	0	71	0
Cc1cc(C(=O)Nc2ccc(CC(=O)O)cc2)c(C)o1	0	0	0	48.5	0	0	60.4	0
Cc1nnc(NC(=O)c2cccc(S(=O)(=O)N3CCc4ccccc43)c2)s1	0	-	0	0	0	0	-	-
Cc1cc2c(c(/C=C/C(=O)c3ccccc3)c1)OC1(C=C2)Oc2ccccc2C(=O)N1C (stereo not drawn)	0	0	93	80	69	0	62	105
CCN(C(=O)COC(=O)/C(=C/c1ccccc1)n1nnnc1C)C1CCCCC1	0	0	0	42	0	0	0	63
COc1nn(-c2ccccc2)c(=O)c(Cl)c1Cl	0	73.9	0	92.7	99.3	84.3	64.7	106.1
COc1cc(C2CC(c3cccs3)=NN2C(=O)CCl)ccc1OC(F)F (stereo not drawn)	0	0	0	0	0	64.8	-	-	Mdm2-MdmX confirm=103.0
CCCn1c(C)cc(C(=O)COC(=O)c2cc(=O)[nH]c3ccccc23)c1C	0	0	0	0	0	-	-	-
CCOC(=O)CS(=O)(=O)c1nc(-c2ccccc2)cc(C(F)(F)F)n1	?	0	97.4	89.3	0	101.5	81.6	65.0
Cn1c(=O)c(=O)n(C)c2cc(S(=O)(=O)Nc3ccc4c(c3)OCCO4)ccc21	0	0	0	0	0	0	-	-
COc1cc(OC)c(C(=O)/C=C/c2ccc(OCc3ccccc3)c(OC)c2)c(OC)c1	0	0	0	46	0	0	0	0
c1ccc(-c2c(-c3ccccc3)n(Cc3ccco3)c3ncnc(NCCCn4ccnc4)c23)cc1	0	0	0	49.3	0	0	0	100.9
CCCCCCCNC(=O)C1(CC2CC(c3cccc(Br)c3)=NO2)CCN(C(=O)Cc2ccc(F)cc2)CC1 (stereo not drawn)	0	0	0	0	0	0	-	-
Cc1cc(NC(=O)CCCS(=O)(=O)c2nc(-c3cccs3)cc(C(F)(F)F)n2)no1	0	66.4	94.8	93.6	60.0	95.2	56.1	103.7
Cc1c(CCC(=O)NCCCn2ccnc2)c(=O)oc2c(C)c3oc4c(c3cc12)CCCC4	0	0	0	47	0	0	63	59
Cc1ccc(C(=O)NCC(=O)N2CCCN(C)CC2)cc1C	0	0	0	0	0	0	-	-
SMILES	LMP1 NFkB inh	TROY signal inh	Shn3 3UTR inh	HIF-2a block	TWEAK Fn14 block	MITF TRPM1 inh	HIF-2a inh conf	HIF-1a counter	others
O=C(NCc1cccnc1)/C(=C\c1ccc(-c2cccc(Cl)c2)o1)S(=O)(=O)c1ccccc1	0	78	97	98	104	90	99	105
CC(C)n1nnnc1C1c2ccccc2C(=O)N1CCCn1ccnc1 (stereo not drawn)	-	0	-	0	0	-	-	-
Cc1ccc(-c2nnc(SCC(=O)Nc3ccccc3F)o2)cc1	79	78	0	77	86	76	89	96
CC(C)(C)c1ccc(Cn2c(=O)cnc3ccccc32)cc1	63	81	0	62	92	0	66	86
COc1ccc(C(=O)Nc2ccc3nc(N4CCOCC4)sc3c2)cc1OC	0	0	0	0	0	0	-	-
CCOC(=O)[C@]12CCC=C1N(Cc1ccc3c(c1)OCO3)C(=O)[C@H](CC(=O)NCCCN1CCCC1=O)C2	-	0	-	0	0	-	-	-
CC(C)c1c(C(=O)Nc2ccccc2)c(-c2ccccc2)c(-c2ccc(F)cc2)n1CC[C@@H](O)C[C@@H](O)CC(=O)O	-	0	0	40	0	-	0	0
O=C(O)CCSc1ncnc2sc(-c3ccccc3)cc12	0	63	0	91	86	-	94	84
O=C(NCCCN1CCOCC1)c1cc(-c2ccc(Br)cc2)on1	0	0	0	57.5	0	0	0	61.7
CCc1ccc(/C=C2\SC(=S)N(CCCC(=O)Nc3ccc(C(=O)O)cc3)C2=O)cc1	0	0	0	0	0	0	-	-
Oc1cc(-c2ccncc2)cc2cccnc12	0	0	89	0	60	-	-	-	Mdm2-MdmX confirm=101
O=C1CC2(CCCC2)C(=O)N1c1ccc(S(=O)(=O)NCC2CC2)cc1Cl	0	0	0	0	0	0	-	-
Cc1ccc(N(CC(=O)NCCc2ccc(F)cc2)S(=O)(=O)c2ccc(Cl)c([N+](=O)[O-])c2)c(C)c1	0	0	0	92	53	0	0	108
Cc1ccc(C(=O)COC(=O)C2CCC2)cc1	0	0	0	0	0	0	-	-
O=C(/C=C/c1ccc(Cl)cc1)OCC(=O)c1ccc[nH]1	0	0	0	0	0	0	-	-

Compound activity as filed in PubChem BioAssay.
